In PubChem BioAssay:
Where “and” joins values, the source holds several entries; their conditions need not be identical. Equal values may be shown once. Calls of active or inactive are those of the source.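 How the source made its calls, unless noted: active means mean inhibition above 46.68%, the untreated control wells mean plus 3 SD; inactive means the rest.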

Assays:
[1] = target: Nuclear receptor coactivator 3 (Homo sapiens) (UniProt Q9Y6Q9); assay: SRC3 coactivator transcriptional activity inhibitors, confirmation, cell-based, luminescence, quadruplicate (AID 588792;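 active means mean inhibition over 43.08%, the solvent-only control mean plus 3 SD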;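 further: 0% = DMSO treated cells and 100% = gossypol at 36 µM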); details: HEK293 GAL4-SRC3 luciferase reporter, at 3.6 µM, stronger effect = higher value
[2] = system: transactivating tegument protein VP16 (Human herpesvirus 1), Gal4-VP16 luciferase reporter; assay: VP16 transactivation inhibitors, counter-screen for SRC3 inhibitor project, cell-based, luminescence, high throughput (AID 588794; in the data active means inhibition above about 30%); details: mammalian cells, VP16-driven luciferase reporter luminescence; at 3.6 µM; stronger effect = higher value
[3] = target: Nuclear receptor coactivator 1 (Homo sapiens) (UniProt Q15788); assay: SRC1 coactivator transcriptional activity inhibitors, confirmation, cell-based, luminescence, quadruplicate (AID 588820); details: HEK293 GAL4-SRC1 luciferase reporter, at 3.6 µM, stronger effect = higher value;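 further: 0% = DMSO wells and 100% = gossypol 36 µM treated wells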
[4] = VP16 transactivation inhibitors, counter-screen for SRC1 inhibitor project, cell-based, luminescence, high throughput (AID 588824; in the data active means inhibition above about 25%); details: cell-based VP16 transactivation luciferase luminescence; at 3.6 µM; stronger effect = higher value
[5] = system: transactivating tegument protein VP16 (Human herpesvirus 1); assay: VP16 transactivation reporter inhibitors, counter-screen for SRC2 inhibitor project, cell-based, luminescence, single concentration (AID 652007; in the data active means inhibition above about 36%); details: cell-based VP16 transactivation luciferase reporter, at 8.9 µM, stronger effect = higher value
[6] = target: Nuclear receptor coactivator 2 (Homo sapiens) (UniProt Q15596); assay: SRC2 coactivator transcriptional activity inhibitors, confirmation, cell-based, luminescence, HEK293, triplicate (AID 652008;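 active means mean inhibition above 46.5%, the solvent-only control mean plus 3 SD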;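 further: 0% = DMSO-treated cells and 100% = Gossypol at 36 µM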); details: HEK293 GAL4-SRC2 luciferase reporter, at 8.9 µM, stronger effect = higher value

Measured: inhibition

Chain of Nuclear receptor coactivator 2 (Homo sapiens) (Q15596 whole entry, looked up, the tested form may be a part): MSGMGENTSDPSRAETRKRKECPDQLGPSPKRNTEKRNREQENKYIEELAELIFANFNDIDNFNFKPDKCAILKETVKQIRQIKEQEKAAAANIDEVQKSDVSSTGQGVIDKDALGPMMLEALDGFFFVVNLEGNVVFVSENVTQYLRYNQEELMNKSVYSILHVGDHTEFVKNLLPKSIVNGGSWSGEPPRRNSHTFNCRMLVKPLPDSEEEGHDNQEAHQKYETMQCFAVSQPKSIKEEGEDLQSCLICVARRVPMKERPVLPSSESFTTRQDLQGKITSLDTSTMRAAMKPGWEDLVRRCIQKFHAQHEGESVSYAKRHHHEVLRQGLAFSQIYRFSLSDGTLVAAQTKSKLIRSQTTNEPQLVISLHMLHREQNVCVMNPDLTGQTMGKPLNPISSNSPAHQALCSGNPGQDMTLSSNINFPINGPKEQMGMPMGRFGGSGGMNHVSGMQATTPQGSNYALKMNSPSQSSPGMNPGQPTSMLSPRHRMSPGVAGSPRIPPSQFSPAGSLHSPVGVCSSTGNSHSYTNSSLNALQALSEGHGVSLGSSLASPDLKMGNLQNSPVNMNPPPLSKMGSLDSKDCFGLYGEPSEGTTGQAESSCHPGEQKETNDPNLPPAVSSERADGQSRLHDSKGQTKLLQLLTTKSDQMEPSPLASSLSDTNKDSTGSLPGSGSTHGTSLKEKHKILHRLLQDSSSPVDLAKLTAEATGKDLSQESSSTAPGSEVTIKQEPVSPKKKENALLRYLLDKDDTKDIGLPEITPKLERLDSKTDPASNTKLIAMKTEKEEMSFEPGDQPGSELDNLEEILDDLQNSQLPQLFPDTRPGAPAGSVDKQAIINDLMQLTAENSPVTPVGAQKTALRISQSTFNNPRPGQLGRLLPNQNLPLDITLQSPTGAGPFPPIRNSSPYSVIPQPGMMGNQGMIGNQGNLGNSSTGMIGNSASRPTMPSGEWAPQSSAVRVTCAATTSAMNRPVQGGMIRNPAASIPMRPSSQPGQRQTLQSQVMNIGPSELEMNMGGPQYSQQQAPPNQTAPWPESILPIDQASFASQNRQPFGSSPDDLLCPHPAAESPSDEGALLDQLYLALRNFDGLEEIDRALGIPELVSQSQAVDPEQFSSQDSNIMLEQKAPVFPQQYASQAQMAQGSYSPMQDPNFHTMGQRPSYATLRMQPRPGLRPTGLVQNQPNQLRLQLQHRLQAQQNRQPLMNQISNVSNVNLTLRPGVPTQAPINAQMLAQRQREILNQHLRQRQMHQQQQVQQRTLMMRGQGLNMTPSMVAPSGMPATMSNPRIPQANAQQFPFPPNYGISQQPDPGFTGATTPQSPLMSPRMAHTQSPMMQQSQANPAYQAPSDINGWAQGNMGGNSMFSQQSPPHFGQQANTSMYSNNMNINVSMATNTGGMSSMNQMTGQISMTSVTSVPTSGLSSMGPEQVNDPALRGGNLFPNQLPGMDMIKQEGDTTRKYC
Chain of Nuclear receptor coactivator 3 (Homo sapiens) (Q9Y6Q9 whole entry, looked up, the tested form may be a part): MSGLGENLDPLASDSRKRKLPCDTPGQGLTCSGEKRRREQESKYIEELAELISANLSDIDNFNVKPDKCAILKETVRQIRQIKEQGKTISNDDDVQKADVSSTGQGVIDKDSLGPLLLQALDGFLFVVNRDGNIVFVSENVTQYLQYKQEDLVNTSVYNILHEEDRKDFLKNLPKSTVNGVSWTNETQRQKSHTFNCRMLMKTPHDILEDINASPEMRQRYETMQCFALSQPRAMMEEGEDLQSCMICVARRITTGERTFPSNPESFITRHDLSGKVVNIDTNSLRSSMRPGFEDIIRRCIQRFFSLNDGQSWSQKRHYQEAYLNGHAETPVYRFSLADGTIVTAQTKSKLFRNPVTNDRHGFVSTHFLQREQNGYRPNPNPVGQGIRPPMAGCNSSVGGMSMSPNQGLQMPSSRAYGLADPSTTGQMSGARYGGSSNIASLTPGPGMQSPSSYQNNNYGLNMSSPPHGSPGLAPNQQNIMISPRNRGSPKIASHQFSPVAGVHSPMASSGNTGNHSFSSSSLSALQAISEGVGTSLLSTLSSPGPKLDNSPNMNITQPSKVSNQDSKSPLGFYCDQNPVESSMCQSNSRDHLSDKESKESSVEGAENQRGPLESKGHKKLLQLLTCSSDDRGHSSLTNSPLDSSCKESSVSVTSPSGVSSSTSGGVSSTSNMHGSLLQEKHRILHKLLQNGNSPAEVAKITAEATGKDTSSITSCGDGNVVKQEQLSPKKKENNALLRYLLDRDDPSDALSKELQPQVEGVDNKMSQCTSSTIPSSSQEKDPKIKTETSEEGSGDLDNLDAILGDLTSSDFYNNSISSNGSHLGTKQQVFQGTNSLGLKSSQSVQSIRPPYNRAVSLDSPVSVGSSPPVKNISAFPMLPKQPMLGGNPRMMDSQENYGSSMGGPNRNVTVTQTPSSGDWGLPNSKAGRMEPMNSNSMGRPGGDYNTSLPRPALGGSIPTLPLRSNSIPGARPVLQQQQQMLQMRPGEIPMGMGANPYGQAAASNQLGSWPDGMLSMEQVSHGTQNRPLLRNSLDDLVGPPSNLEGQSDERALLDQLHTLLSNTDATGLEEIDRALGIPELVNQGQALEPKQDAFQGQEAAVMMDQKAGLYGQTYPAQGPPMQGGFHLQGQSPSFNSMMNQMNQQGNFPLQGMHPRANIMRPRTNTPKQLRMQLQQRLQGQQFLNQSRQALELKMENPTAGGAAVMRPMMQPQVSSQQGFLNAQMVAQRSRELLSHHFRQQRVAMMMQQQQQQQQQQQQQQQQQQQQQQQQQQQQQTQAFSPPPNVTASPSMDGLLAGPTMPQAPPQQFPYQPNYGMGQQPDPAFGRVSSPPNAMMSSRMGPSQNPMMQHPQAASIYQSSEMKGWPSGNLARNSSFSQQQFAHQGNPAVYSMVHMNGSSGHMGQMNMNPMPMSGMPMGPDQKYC
Chain of Nuclear receptor coactivator 1 (Homo sapiens) (Q15788 whole entry, looked up, the tested form may be a part): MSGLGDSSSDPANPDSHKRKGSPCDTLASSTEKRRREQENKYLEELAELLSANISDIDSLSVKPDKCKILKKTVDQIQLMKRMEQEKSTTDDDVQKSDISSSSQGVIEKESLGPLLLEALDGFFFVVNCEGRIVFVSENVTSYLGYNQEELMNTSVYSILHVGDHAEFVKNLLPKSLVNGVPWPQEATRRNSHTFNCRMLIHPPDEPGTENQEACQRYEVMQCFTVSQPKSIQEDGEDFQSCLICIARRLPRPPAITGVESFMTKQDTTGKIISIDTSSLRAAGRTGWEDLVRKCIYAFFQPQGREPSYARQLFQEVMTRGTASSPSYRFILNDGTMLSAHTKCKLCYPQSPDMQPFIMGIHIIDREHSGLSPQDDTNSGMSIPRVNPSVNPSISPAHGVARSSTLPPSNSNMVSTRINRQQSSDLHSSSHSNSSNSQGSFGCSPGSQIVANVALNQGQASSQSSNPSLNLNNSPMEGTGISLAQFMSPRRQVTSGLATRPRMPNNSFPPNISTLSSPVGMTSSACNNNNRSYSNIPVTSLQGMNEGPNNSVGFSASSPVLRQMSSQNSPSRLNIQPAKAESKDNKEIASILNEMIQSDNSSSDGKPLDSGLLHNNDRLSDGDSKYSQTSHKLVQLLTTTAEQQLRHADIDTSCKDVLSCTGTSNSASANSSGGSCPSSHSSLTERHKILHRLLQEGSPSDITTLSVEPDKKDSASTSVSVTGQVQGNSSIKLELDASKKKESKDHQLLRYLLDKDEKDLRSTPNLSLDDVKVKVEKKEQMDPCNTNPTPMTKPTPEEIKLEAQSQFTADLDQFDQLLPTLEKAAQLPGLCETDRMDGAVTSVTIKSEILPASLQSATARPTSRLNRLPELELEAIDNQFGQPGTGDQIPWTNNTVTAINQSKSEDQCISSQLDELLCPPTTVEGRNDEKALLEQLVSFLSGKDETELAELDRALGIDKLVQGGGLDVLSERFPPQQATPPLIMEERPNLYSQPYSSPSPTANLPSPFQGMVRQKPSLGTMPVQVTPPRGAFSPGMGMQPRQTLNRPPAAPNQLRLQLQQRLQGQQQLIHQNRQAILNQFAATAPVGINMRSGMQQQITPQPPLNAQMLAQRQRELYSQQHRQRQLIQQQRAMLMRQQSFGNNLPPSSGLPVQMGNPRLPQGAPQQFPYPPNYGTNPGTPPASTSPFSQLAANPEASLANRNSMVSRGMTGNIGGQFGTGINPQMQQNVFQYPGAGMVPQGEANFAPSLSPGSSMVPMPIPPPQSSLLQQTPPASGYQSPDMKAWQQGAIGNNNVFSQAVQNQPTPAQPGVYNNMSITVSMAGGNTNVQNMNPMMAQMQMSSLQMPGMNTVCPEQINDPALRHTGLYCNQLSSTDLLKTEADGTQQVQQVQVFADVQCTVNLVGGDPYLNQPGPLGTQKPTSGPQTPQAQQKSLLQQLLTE

O=C(CCl)N1N=C(c2ccco2)CC1c1ccco1 (stereo not drawn)
active: [1] 59.1% | [5] 36.6% | [6] 67.9%
inactive: [2] 12.5% | [3] 32.7% | [4] 4.7%

O=C(N/N=C/c1cc(Br)ccc1O)C(c1ccncc1)N1CCOCC1 (stereo not drawn)
inactive: [1] 19.3% | [2] 20.1% | [3] 19.4% | [4] 10.6% | [5] 11.5% | [6] 10.1%

COc1ccc(-n2c(C)c(C(C)=O)c3cc(O)ccc32)cc1
active: [1] 76.1% | [2] 55.6% | [3] 64.1% | [4] 56.6% | [6] 54%
inactive: [5] -5.76%

COc1ccc(C2=Nn3c(nnc3-c3ccncc3)SC2)cc1
active: [1] 65.2% | [2] 48.6% | [3] 57.8% | [4] 37%
inactive: [5] 12.8% | [6] 39.8%

Nc1ncnc(N2CCc3ccccc32)c1[N+](=O)[O-]
active: [1] 85.4% | [2] 61.3% | [3] 75.9% | [4] 61.2% | [6] 55.2%
inactive: [5] 9.34%

CC1CCCCN1c1ncnc(N)c1[N+](=O)[O-] (stereo not drawn)
inactive: [5] 4.43% | [6] 44.8%
active: [1] 61.7% | [2] 35.2% | [3] 50.6% | [4] 36.8%

COc1ccc(/C=C2/SC(=S)N(CCC(=O)O)C2=O)cc1
inactive: [1] 34.8% | [2] 4.06% | [3] 23% | [4] 0.23% | [5] -21.3%
active: [6] 85.1%

Cc1ccc(C)c(N2CCN(C(=O)CCS(=O)(=O)c3ccc4c(c3)NC(=O)CO4)CC2)c1
inactive: [1] -1.43% | [2] 16.3% | [3] -0.57% | [4] 17.9% | [5] 3.15% | [6] 15.3%

CCC(=O)NC(c1ccc(C)cc1)c1ccc2cccnc2c1O (stereo not drawn)
inactive: [3] 45.3% | [5] -3.42% | [6] 24.4%
active: [1] 55.7% | [2] 38.1% | [4] 53.4%

COc1ccc2[nH]c3c(c2c1)CC(C)NC3=O (stereo not drawn)
active: [1] 73% | [2] 49.7% | [3] 67.3% | [4] 52.2%
inactive: [5] 14.3% | [6] 41.6%

COC(=O)Cc1[nH]n(-c2nc3ccccc3s2)c(=O)c1C(C)=Nc1ccc(OC)cc1
active: [1] 85.2% | [2] 78.4% | [3] 71.8% | [4] 73.8% | [5] 91.5% | [6] 93.9%

O=C(CCCN1C(=O)/C(=C/c2ccccc2Cl)SC1=S)NNC(=O)c1ccncc1
active: [5] 40.6% | [6] 65.4%
inactive: [1] 14.7% | [2] 8.23% | [3] 10.8% | [4] 10.8%

Cc1ccc(-c2csc(=Nc3cccnc3)n2CCCn2ccnc2)cc1C
active: [1] 71% | [2] 51.5% | [3] 66.7% | [4] 45.6% | [6] 56.8%
inactive: [5] -0.44%

Cc1nnc(SCC(=O)N2CCC(c3noc4ccc(F)cc34)CC2)s1
active: [1] 85.1% | [2] 48.4% | [3] 69.4% | [4] 45.1%
inactive: [5] 6.59% | [6] 44.8%

Brc1ccc2ncnc(Nc3ccc(N4CCOCC4)cc3)c2c1
active: [1] 57.9% | [2] 31.9% | [3] 59.7% | [4] 35.3%
inactive: [5] -2.24% | [6] 39.9%

CN(C)c1ccc(C(=S)Nc2ccccc2)cc1
inactive: [1] 39.1% | [2] 13.3% | [3] -21.5% | [4] -24.4% | [5] -5.11%
active: [6] 51.1%

c1ccc(CNc2ncnc3ccccc23)cc1
inactive: [3] 17.6% and 34.3% | [5] 14%
active: [1] 47% | [2] 44.9% | [4] 34.9% and 44% | [6] 48.8%

COCC(C)n1c(C)cc(C(=O)COC(=O)c2cccn2C)c1C (stereo not drawn)
inactive: [1] 9.47% | [2] -13.8% | [3] -58.2% | [4] -61%
active: [5] 48.1% | [6] 57.2%

COc1ccc(-c2cncnc2-c2ccc(OC)cc2O)cc1
active: [1] 58.9% | [2] 36.3% | [3] 57.1% | [4] 35%
inactive: [5] 14.3% | [6] 42.5%

CN(C)C(=O)c1cccc(-c2cnc3sc(NCc4ccc5c(c4)OCO5)nn23)c1
active: [1] 53.2% | [2] 35.7% | [3] 51.8% | [4] 33.7% | [6] 62.2%
inactive: [5] 8.86%

CCCCN(c1ccccc1)c1ncnc(N)c1[N+](=O)[O-]
inactive: [5] 17.4% | [6] 44.7%
active: [1] 72.2% | [2] 57.6% | [3] 64.5% | [4] 48.5%

S=C(c1ccc(-c2ccccc2)cc1)N1CCOCC1
active: [6] 79.1%
inactive: [1] 9.3% | [2] 4.1% | [3] 33.3% | [4] -6.87% | [5] 10.2%

O=C(CC(Nc1ccc(Cl)cc1Cl)C(=O)O)c1ccccc1 (stereo not drawn)
inactive: [2] 18.1% | [3] -4.19% | [4] -13.2% | [5] 18.8%
active: [1] 52.3% | [6] 57.9%

Cc1ccc(-n2c(C)c([N+](=O)[O-])c3ccc(O)c(CN(C)C)c32)cc1
inactive: [5] 2.96% | [6] 41.4%
active: [1] 76.7% | [2] 51.9% | [3] 63.4% | [4] 49.5%

COc1cncc(-c2cnc3sc(NCCc4ccccn4)nn23)c1
inactive: [5] 3.51%
active: [1] 56.8% | [2] 33.6% | [3] 48.4% | [4] 30.6% | [6] 50.2%

CCc1ccn2cc(-c3cc(-c4ccccc4)no3)nc2c1
inactive: [1] 2.16% | [2] 7.18% | [3] -92.4% | [4] -4.46%
active: [5] 36.5% | [6] 61.6%

COc1ccc(/C=C2/SC(=S)N(CCCC(=O)Nc3ccccc3C(=O)O)C2=O)cc1
active: [5] 66.5% | [6] 72.3%
inactive: [1] 22% | [2] 11.6% | [3] -7.34% | [4] 7.32%

CC1CCN(C2=NC(=O)/C(=C/c3ccccc3F)S2)CC1
inactive: [1] 38.5% | [2] -5.24% | [3] -2.11% | [4] -40.4% | [5] -74.3% | [6] 15.4%

Nc1ncc([N+](=O)[O-])c(N2CCCCCC2)n1
inactive: [5] 4.49%
active: [1] 76.5% | [2] 50.2% | [3] 67.5% | [4] 51.2% | [6] 57.3%

Cc1ccccc1C(=O)N1CCN(c2ccc(NC(=O)CSc3ccc(Cl)cc3)cc2)CC1
active: [1] 46.2% | [2] 45.8% | [3] 46.8% | [4] 38.8% | [6] 51.5%
inactive: [5] 18.4%

CCn1c(Oc2ccccc2F)nc2c1c(=O)n(C)c(=O)n2C
inactive: [5] -5.89%
active: [1] 63% | [2] 51% | [3] 64.4% | [4] 47.2% | [6] 48.6%

CCCC(=O)N1CCN(c2ccc(NC(=O)c3cc4ccccc4o3)cc2Cl)CC1
active: [5] 35.5%
inactive: [1] -3.22% | [2] 5.64% | [3] -6.77% | [4] 6.71% | [6] 27.2%

c1cc2c(cc1C1=NNC(=NC3CC3)SC1)OCCO2
active: [1] 52.8% | [2] 46.4% | [4] 38% | [5] 59.7% | [6] 79.5%
inactive: [3] 15.5%

COc1cccc(NC(=O)Nc2nc(-c3ccc(OC)c(OC)c3)cs2)c1
active: [1] 81.3% | [2] 73.5% | [4] 74% | [5] 89.7% | [6] 92.9%
inactive: [3] 37.4%

COc1ccc(-c2cc(=O)oc3c(C)c(O)ccc23)cc1
inactive: [5] -7.99% | [6] 23.3%
active: [1] 49.4% | [2] 39.7% | [3] 50.3% | [4] 26.4%

CCc1nc(N)nc(N)c1-c1ccc(Cl)c([N+](=O)[O-])c1
inactive: [2] 24.9% | [4] 25% | [5] 28.1% | [6] 24.5%
active: [1] 56.7% | [3] 58.2%

CCn1c2ccccc2c2cnc(N=CN(C)C)c(C#N)c21
inactive: [1] 32% | [2] 19.6% | [3] 28.3% | [4] 21.4% | [5] -28.4% | [6] -0.33%

C=Cc1ccc(CC2(C)C(=O)Nc3ccc(-c4cccnc4)cc32)cc1 (stereo not drawn)
inactive: [5] 2.06% | [6] 35%
active: [1] 45.2% | [2] 38% | [3] 53.8% | [4] 31.1%

COc1ccc(/C=C/C(=O)Nc2ccccc2C(=O)O)cc1OC
inactive: [1] -1.26% | [2] -3.34% | [3] -73.2% | [4] -29.6% | [5] 26.9% | [6] 37.8%

C=C1C(=O)OC2CC1C(O)CC(C)=CCCC(C)=CC(O)CC2C (stereo not drawn)
active: [2] 42.7% | [4] 49.7% | [6] 50.8%
inactive: [1] 22.9% | [3] 27.9% | [5] 23.9%

CCCN(CC(=O)Nc1ccccc1C)C(=O)CCl
active: [1] 74.9% | [2] 48.1% | [3] 48.8% | [4] 53.4% | [5] 65.6% | [6] 75.8%

CC1(Cc2cccc(F)c2)C(=O)Nc2ccc(-c3cccnc3)cc21 (stereo not drawn)
inactive: [5] 8.45%
active: [1] 66.8% | [2] 49.2% | [3] 65% | [4] 49% | [6] 56%

Cc1ccccc1C(=O)N1CCN(c2ccc(NC(=O)c3ccc4c(c3)OCCO4)cc2)CC1
active: [2] 43% | [4] 41.5%
inactive: [1] 25.7% | [3] 32.2% | [5] 34.3% | [6] 45.5%
